Nine molecules from PubChem BioAssay (EPA / NIEHS) can be followed below.

Values joined by “and” are separate entries in the source; they are usually repeats but may differ in a detail not shown here. Identical values can stand only once. Records with an inconclusive call do not appear. Active and inactive are the calls of the source. Rule for the calls: active = hit-call score of the fitted dose curve at least 0.9, where 1 is the maximum; inconclusive = response in the unintended direction; inactive = score below 0.9.

Assay [1] deals with rat CYP3A2, Cyp3a2 (gene 266682) (UniProt P05183). The assay can be described thus: NVS_ADME_rCYP3A2: NovaScreen (NVS) CYP450-related Enzyme Activity (ADME) Assay for rat CYP3A2 (AID 2283128). A digest of the protocol:
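Cell-free rat CYP3A2 enzyme assay with fluorescent substrate, read 0.5 h after dosing. Primary duplicate screen at 10 uM; actives run in concentration-response up to 20 uM, relative to acetonitrile baseline.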

The target of assay [2] is human Aurora Kinase A - serine/threonine-protein Kinase 6 (AurA), AURKA (gene 6790) (UniProt O14965). The experiment in a line: NVS_ENZ_hAurA: NovaScreen (NVS) Enzymatic Assay for human Aurora Kinase A - serine/threonine-protein Kinase 6 (AurA) (AID 2283142). A digest of the protocol:
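Cell-free enzymatic assay with human Aurora A, 1 hour after dosing. Fluorescent substrate turnover detected after electrophoretic mobility shift separation of substrate and product. Screened at 25 uM, actives retested in concentration-response up to 50 uM.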

Assay [3] has as its target human AMP-activated Protein Kinase, alpha 1 (AMPKa1), PRKAA1 (gene 5562) (UniProt Q13131). The assay can be described thus: NVS_ENZ_hAMPKa1: NovaScreen (NVS) Enzymatic Assay for human AMP-activated Protein Kinase, alpha 1 (AMPKa1) (AID 2283130). A digest of the protocol: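 Recombinant human AMPKα1 activity was measured cell-free by fluorescent substrate conversion with electrophoretic mobility-shift separation, 1 h after dosing. Duplicate single-point screening was at 25 uM; actives (≥30% inhibition) were retested in concentration-response up to 50 uM.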

The target in assay [4] is Caspase-3 (Homo sapiens) (UniProt P42574). The experiment in a line: NVS_ENZ_hCASP3: NovaScreen (NVS) Enzymatic Assay for human Caspase 3 (CASP3) (AID 2283139). A digest of the protocol:
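Recombinant human caspase-3 from E. coli with a fluorogenic substrate, read by fluorescence 1 h after dosing. Primary screen in duplicate at 25 uM. Actives (for example ≥30% inhibition) rerun as concentration-response up to 50 uM.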

Assay [5] deals with human Caspase 8 (CASP8), CASP8 (gene 841) (UniProt Q14790). The experiment in a line: NVS_ENZ_hCASP8: NovaScreen (NVS) Enzymatic Assay for human Caspase 8 (CASP8) (AID 2283146). A digest of the protocol: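 E. coli-expressed enzyme was used in a cell-free fluorogenic substrate assay read 1 h after dosing. Loss of signal was scored relative to DMSO, and the primary screen was run in duplicate at 25 uM.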

Assay [6] addresses human Caspase 10 (CASP10), CASP10 (gene 843) (UniProt Q92851). The experiment in a line: NVS_ENZ_hCASP10: NovaScreen (NVS) Enzymatic Assay for human Caspase 10 (CASP10) (AID 2283133). A digest of the protocol:
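Recombinant human caspase-10 from E. coli, cell-free fluorogenic substrate assay read 1 h after dosing. Primary duplicate screen at 25 uM; hits (e.g. ≥30% inhibition) run singly in concentration-response up to 50 uM, normalised to DMSO.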

For assay [7], the target named is human Casein Kinase 1-delta (CK1D), CSNK1D (gene 1453) (UniProt P48730). The experiment in a line: NVS_ENZ_hCK1D: NovaScreen (NVS) Enzymatic Assay for human Casein Kinase 1-delta (CK1D) (AID 2283148). A digest of the protocol:
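Recombinant human CK1-delta, cell-free; fluorescent substrate with electrophoretic mobility-shift separation of product, read 1 h after dosing. Single 25 uM duplicate screen, then concentration-response up to 50 uM; loss of signal vs DMSO.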

For assay [8], the target named is human AKT serine/threonine Kinase 2 (AKT2), AKT2 (gene 208) (UniProt P31751). The assay can be described thus: NVS_ENZ_hAKT2: NovaScreen (NVS) Enzymatic Assay for human AKT serine/threonine Kinase 2 (AKT2) (AID 2283141). A digest of the protocol:
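Cell-free fluorescence/electrophoretic mobility shift readout of recombinant human AKT2 activity, 1 h after chemical dosing. Duplicate primary screen at 25 uM, then singleton concentration-response up to 50 uM; loss of signal versus DMSO baseline.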

rat CYP3A2, Cyp3a2 (gene 266682), sequence (P05183 whole entry, looked up): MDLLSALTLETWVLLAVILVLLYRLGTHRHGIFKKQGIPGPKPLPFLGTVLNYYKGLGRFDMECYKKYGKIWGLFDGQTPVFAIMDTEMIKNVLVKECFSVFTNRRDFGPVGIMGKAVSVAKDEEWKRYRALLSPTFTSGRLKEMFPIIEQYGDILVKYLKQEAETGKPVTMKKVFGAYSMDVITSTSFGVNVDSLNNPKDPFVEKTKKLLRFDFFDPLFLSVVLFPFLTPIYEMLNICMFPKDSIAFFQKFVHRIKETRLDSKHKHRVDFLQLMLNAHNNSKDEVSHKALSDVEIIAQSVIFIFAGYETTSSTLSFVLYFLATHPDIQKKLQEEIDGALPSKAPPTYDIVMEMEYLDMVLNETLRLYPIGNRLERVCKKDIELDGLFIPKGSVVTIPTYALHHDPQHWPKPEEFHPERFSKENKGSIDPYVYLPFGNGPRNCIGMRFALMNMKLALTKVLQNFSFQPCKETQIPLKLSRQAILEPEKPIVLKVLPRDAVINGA
human AKT serine/threonine Kinase 2 (AKT2), AKT2 (gene 208), sequence (P31751 whole entry, looked up): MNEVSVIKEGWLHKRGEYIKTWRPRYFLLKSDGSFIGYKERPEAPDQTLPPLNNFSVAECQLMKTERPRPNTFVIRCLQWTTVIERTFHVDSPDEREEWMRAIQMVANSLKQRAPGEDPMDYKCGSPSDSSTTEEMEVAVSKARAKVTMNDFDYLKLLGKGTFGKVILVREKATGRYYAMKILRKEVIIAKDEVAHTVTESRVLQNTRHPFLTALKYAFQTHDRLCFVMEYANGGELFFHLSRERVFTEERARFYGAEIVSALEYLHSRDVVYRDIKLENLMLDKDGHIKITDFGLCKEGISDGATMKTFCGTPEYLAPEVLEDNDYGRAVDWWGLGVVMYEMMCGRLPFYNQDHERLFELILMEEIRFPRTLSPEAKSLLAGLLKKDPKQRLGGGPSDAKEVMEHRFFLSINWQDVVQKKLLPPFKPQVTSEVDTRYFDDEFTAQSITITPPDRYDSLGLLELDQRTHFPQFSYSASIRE
Caspase-3 (Homo sapiens), sequence (P42574 whole entry, looked up): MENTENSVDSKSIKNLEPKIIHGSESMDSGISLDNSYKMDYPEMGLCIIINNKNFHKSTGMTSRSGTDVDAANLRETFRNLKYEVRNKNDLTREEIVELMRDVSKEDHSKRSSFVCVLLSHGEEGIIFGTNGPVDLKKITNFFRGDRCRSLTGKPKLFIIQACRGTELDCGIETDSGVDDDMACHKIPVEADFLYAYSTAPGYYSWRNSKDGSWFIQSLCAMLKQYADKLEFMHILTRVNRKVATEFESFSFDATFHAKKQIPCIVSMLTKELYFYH
human Casein Kinase 1-delta (CK1D), CSNK1D (gene 1453), sequence (P48730 whole entry, looked up): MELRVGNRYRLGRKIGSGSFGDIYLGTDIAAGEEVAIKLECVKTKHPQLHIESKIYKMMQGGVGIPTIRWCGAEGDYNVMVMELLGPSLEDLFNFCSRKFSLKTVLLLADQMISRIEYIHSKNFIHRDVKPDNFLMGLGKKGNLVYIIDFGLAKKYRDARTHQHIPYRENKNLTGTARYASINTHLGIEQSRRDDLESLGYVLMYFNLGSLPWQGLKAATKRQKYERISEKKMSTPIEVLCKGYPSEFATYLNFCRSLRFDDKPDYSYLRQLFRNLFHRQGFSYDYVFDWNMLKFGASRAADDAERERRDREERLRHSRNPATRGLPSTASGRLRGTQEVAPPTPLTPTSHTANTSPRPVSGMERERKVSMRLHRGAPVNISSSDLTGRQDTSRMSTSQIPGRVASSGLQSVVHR
human Caspase 8 (CASP8), CASP8 (gene 841), sequence (Q14790 whole entry, looked up): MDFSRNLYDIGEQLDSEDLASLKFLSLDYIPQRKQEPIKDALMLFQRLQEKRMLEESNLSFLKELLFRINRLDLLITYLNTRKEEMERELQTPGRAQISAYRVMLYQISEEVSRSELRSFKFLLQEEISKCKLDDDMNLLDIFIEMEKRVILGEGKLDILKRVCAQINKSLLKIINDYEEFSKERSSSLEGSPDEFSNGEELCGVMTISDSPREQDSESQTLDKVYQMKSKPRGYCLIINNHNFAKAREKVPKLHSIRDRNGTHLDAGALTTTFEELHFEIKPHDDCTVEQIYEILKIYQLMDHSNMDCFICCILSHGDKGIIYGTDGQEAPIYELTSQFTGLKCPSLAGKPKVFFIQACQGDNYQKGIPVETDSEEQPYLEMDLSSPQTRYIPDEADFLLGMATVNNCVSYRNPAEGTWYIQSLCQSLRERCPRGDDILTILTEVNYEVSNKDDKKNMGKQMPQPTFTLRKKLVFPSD
human Aurora Kinase A - serine/threonine-protein Kinase 6 (AurA), AURKA (gene 6790), sequence (O14965 whole entry, looked up): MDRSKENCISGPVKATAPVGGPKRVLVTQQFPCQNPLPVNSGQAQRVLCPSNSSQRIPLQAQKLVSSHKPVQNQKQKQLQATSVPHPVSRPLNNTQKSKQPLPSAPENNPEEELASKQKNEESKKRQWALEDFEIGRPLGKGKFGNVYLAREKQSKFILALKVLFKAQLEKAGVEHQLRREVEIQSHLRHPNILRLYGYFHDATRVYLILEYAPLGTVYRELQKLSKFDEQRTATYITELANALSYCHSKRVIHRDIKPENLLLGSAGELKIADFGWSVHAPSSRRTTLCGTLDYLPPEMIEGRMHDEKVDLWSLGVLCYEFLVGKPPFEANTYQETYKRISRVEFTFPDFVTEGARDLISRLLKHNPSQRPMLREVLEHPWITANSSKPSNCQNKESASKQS
human AMP-activated Protein Kinase, alpha 1 (AMPKa1), PRKAA1 (gene 5562), sequence (Q13131 whole entry, looked up): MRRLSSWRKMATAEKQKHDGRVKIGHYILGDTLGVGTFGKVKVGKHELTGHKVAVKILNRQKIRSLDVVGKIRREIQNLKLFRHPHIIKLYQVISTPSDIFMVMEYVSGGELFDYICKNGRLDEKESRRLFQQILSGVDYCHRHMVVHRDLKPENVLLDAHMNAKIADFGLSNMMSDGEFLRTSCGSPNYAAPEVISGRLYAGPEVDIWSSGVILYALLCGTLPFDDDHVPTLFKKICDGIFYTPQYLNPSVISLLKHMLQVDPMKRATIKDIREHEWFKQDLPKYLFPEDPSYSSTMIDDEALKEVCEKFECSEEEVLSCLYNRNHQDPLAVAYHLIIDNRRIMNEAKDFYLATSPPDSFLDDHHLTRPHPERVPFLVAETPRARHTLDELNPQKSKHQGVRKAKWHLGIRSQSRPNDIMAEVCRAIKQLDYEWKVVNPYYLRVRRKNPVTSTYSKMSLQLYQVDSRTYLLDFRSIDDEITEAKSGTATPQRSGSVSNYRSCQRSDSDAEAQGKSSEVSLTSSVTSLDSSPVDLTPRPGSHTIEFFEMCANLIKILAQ
human Caspase 10 (CASP10), CASP10 (gene 843), sequence (Q92851 whole entry, looked up): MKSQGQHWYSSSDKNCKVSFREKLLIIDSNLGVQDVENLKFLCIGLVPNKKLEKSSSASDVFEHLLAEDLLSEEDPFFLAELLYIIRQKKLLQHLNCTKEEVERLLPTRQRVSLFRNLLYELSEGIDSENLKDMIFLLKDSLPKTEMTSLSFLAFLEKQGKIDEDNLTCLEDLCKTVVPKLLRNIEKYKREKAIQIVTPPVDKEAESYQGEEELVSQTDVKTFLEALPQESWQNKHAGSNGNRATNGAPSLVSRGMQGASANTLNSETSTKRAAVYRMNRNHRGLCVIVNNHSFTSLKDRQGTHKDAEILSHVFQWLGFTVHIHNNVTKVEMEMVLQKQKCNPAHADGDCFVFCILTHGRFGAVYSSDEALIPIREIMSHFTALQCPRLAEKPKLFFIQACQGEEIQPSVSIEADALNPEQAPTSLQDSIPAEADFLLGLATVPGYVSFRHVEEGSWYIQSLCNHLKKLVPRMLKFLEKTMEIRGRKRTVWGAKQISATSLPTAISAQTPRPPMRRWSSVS

Turning to `Clc1ccc(C2(Cn3cncn3)CC(Br)CO2)c(Cl)c1` (stereo not drawn), in assay [1], the AC50 was 1.91 µM (active).

As to `O=C1C2(Cl)C3(Cl)C4(Cl)C(Cl)(Cl)C5(Cl)C3(Cl)C1(Cl)C5(Cl)C24Cl` (stereo not drawn), in assay [1], the AC50 was 3.98 µM (active) and 7.08 µM (active) and 1.19 µM (active). Besides, the molecule was classed as inactive in assay [2]. For the molecule `CC(=O)[O][Hg][c]1ccccc1`, the AC50 was 14 µM (active) in assay [3], 25 µM (active) in assay [4] and 8.22 µM (active) in assay [5].

On to `O=C(O)C(F)(F)C(F)(F)C(F)(F)C(F)(F)C(F)(F)C(F)(F)C(F)(F)C(F)(F)C(F)(F)C(F)(F)F`, for which the result in assay [6] was inactive.

For the molecule `O=[N+]([O-])c1ccc(O)c([N+](=O)[O-])c1`, the result in assay [4] and in assay [7] was inactive.

Turning to `CC(C)(OO)c1ccccc1`, the outcome in assay [8] was inactive. The same measure, in the same setting: for `ClC1(Cl)C2(Cl)C3(Cl)C4(Cl)C(Cl)(Cl)C5(Cl)C3(Cl)C1(Cl)C5(Cl)C24Cl` (stereo not drawn) the value was “inactive”. Consider `O=c1[nH]c(=O)[nH]c(=O)[nH]1`, for which, in assay [5], the molecule was classed as inactive. For the molecule `CCCCCCCCc1ccc(O)cc1`, in assay [7], the molecule was called inactive.

By AC50 is commonly meant the midpoint of the concentration-response curve, whichever way the signal moves.
